Consider 36 compounds from PubChem BioAssay AID1963317 (National Center for Advancing Translational Sciences (NCATS), 2024).

The target in this test is Tyrosine-protein kinase ABL1 (Homo sapiens) (UniProt P00519). The experiment in a line: ABL1 kinase (ABL1-N-HiBiT) enzymatic inhibition screen - Functional assay. In a few lines:
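ABL1-N-HiBiT enzyme (10 nM final) preincubated with compounds 30 min at room temperature in buffer with 87.5 uM ATP, then reacted with abltide peptide substrate 3 h at room temperature. Remaining ATP read by Kinase-Glo Plus luminescence.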
For orientation: The HiBiT peptide binds its large partner to form an active luciferase.

Records with an inconclusive call do not appear. Where a call stands in place of a potency, no number is given. Active and inactive are the calls of the source. Calls come from the whole dose curve.

Sequence of Tyrosine-protein kinase ABL1 (Homo sapiens) (P00519 whole entry, looked up): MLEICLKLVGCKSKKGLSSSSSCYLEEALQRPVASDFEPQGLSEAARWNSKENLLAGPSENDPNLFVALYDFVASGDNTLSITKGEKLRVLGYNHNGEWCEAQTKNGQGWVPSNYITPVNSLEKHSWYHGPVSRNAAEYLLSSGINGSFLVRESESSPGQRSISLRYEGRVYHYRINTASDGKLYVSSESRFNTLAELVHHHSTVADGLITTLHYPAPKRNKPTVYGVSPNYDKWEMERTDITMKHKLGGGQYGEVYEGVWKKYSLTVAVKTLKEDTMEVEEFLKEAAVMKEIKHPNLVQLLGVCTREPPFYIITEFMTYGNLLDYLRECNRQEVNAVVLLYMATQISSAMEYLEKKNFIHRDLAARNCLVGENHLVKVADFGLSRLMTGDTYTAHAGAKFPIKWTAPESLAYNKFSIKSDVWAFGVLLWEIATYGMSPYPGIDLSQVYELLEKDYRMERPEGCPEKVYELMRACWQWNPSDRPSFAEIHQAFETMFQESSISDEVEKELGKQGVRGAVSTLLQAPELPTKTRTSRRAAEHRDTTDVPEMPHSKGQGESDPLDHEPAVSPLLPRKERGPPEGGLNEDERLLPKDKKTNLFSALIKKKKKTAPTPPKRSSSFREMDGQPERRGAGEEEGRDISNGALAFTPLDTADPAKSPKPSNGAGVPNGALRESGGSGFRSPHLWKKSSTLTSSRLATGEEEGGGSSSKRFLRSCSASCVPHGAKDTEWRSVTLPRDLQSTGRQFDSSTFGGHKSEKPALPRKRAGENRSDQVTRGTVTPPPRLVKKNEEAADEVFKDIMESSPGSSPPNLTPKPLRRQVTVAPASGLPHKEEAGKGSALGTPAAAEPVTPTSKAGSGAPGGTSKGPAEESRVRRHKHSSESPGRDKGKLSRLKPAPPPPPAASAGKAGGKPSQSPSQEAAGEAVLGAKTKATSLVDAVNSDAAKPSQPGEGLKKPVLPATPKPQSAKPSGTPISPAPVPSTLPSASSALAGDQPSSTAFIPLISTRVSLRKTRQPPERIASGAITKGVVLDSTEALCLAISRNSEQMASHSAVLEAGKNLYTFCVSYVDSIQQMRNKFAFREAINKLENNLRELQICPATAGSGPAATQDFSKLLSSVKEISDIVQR

For `CN1CCN(CCOc2cc(OC3CCOCC3)c3c(Nc4c(Cl)ccc5c4OCO5)ncnc3c2)CC1`, the Potency is 217 nM (active).

On to `Cc1ccc(C(=O)Nc2ccc(CN3CCN(C)CC3)c(C(F)(F)F)c2)cc1C#Cc1cnc2[nH]ncc2c1`, for which the Potency was 11.2 nM (active).

With `COc1cc2nccc(Oc3ccc(NC(=O)Nc4ccc(F)cc4F)c(F)c3)c2cc1OC`, the Potency was 1930 nM (active).

As to `O=C(NOCC(O)CO)c1cc(Br)c(F)c(F)c1Nc1ccc(I)cc1F` (stereo unspecified), the Potency result was “inactive”.

`Cc1nc2ccc(-n3ncc(C(=O)c4cc5ccccc5[nH]4)c3N)cc2[nH]1`: the Potency result was “inactive”.

As to `NC1(C(=O)N[C@@H](CCO)c2ccc(Cl)cc2)CCN(c2ncnc3[nH]ccc23)CC1`, the Potency entry is “inactive”.

For `C[C@@H]1CN(CC(=O)Nc2ccc3c(c2)Cc2cccc(-c4cc(=O)cc(N5CCOCC5)o4)c2S3)C[C@H](C)O1`, the Potency entry was “inactive”.

For the compound `Cc1[nH]c2ccccc2c1C1=C(NCCc2ccc(F)cc2)C(=O)N(C)C1=O`, the Potency entry was “inactive”.

Take `O=S(=O)(/N=C/c1c(O)ccc2ccccc12)c1cccs1`: the Potency entry is “inactive”.

Take `Cc1cc(O)c2c(c1)C(=O)c1cc(O)cc(O)c1C2=O`: the Potency entry was “inactive”.

In the case of `CN1CCN(Cc2ccc(-c3cnc4[nH]cc(-c5ccc6[nH]ccc6c5)c4c3)cc2)CC1`, the Potency was 6110 nM (active).

As to `Cc1cc(Nc2ncc3cc(-c4c(Cl)cccc4Cl)c(=O)n(C)c3n2)ccc1F`, the Potency was 37.5 nM (active).

For `Cn1cc(-c2cc3c(N4CCN(c5ncc([C@@](C)(N)c6ccc(F)cc6)cn5)CC4)ncnn3c2)cn1`, the Potency is 12900 nM (active).

As to `CC(C)(NS(=O)(=O)c1ccc2c(Cl)cnc(N=C(N)N)c2c1)C(=O)O`, the Potency result was “inactive”.

On to `Cc1cc(-c2cc(O)ccc2Cl)cc2nnc(Nc3ccc(OCCN4CCCC4)cc3)nc12`, for which the Potency is 47.2 nM (active).

As for `Cc1sc2c(c1C)C(c1ccc(Cl)cc1)=N[C@@H](CC(=O)Nc1ccc(OCCOCCOCCOCCNc3cccc4c3C(=O)N(C3CCC(=O)NC3=O)C4=O)cc1)c1nnc(C)n1-2` (stereo partly specified), the Potency entry was “inactive”.

With `FC(F)(F)c1ccc(/C=C/c2nc(COc3ccc(CCCCn4ccnn4)cc3)co2)cc1`, the Potency entry is “inactive”.

For the compound `Cn1sc(=O)n(Cc2ccccc2)c1=O`, the Potency result is “inactive”.

For the compound `CCCCCCCCCCCCc1ccc(S(=O)(=O)Nc2nncs2)cc1`, the Potency result was “inactive”.

Consider `COc1cc2c(N3CCN(C(=O)Nc4ccc(OC(C)C)cc4)CC3)ncnc2cc1OCCCN1CCCCC1`, for which the Potency entry is “inactive”.

For the compound `COc1ccc(-n2c(C)c([N+](=O)[O-])c3ccc(O)cc32)cc1`, the Potency result is “inactive”.

For `Cc1ccccc1-n1c([C@H](C)Nc2nc(N)nc3nc[nH]c23)nc2cccc(C)c2c1=O`, the Potency result is “inactive”.

Regarding `CCn1c(=O)c(-c2ccc(Cl)cc2Cl)cc2cnc(Nc3ccc(N4CCNCC4)c(F)c3)nc21`, the Potency is 62.9 nM (active).

In the case of `O=C(Nc1ccc(OC(F)(F)F)cc1)c1sccc1NCc1ccnc2ccccc12`, the Potency entry is “inactive”.

`CCCCNc1ncc2c(-c3ccc(S(=O)(=O)N4CCOCC4)cc3)nn(C3CCC(O)CC3)c2n1` (stereo unspecified): the Potency was 7480 nM (active).

Consider `O=c1cc(N2CCOCC2)nc2c3ccccc3ccn12`, for which the Potency result is “inactive”.

On to `CO[C@H]1/C=C/O[C@@]2(C)Oc3c(C)c(O)c4c(O)c(c(/C=N\N5CCN(C6CCCC6)CC5)c(O)c4c3C2=O)NC(=O)/C(C)=C\C=C\[C@H](C)[C@H](O)[C@@H](C)[C@@H](O)[C@@H](C)[C@H](OC(C)=O)[C@@H]1C`, for which the Potency result is “inactive”.

In the case of `O=C1CCC(N2C(=O)c3ccccc3C2=O)C(=O)N1` (stereo unspecified), the Potency result was “inactive”.

As to `O=C(NCCO)c1cccc(-c2cc(Nc3ccc(OC(F)(F)F)cc3)ncn2)c1`, the Potency entry is “inactive”.

`COc1cc(N2CCC(N3CCN(C)CC3)CC2)ccc1Nc1ncc(Cl)c(Nc2ccccc2P(C)(C)=O)n1`: the Potency is 9150 nM (active).

`Cc1cc(Nc2ncc3c(n2)N(C)C(=O)N(c2cc(NC(=O)c4cccc(C(F)(F)F)c4)ccc2C)C3)n(C)n1`: the Potency was 141 nM (active).

On to `O=C(O)C1(Cc2cccc(Nc3nccs3)n2)CCC(Oc2cccc(Cl)c2F)CC1` (stereo unspecified), for which the Potency was 1030 nM (active).

As to `COc1ccccc1-c1c[nH]c2ncc(-c3cncc(C(=O)N(C)C)c3)cc12`, the Potency was 21.7 nM (active).

Take `c1ccc2c(-c3cnn4cc(-c5ccc(N6CCNCC6)cc5)cnc34)ccnc2c1`: the Potency was 127 nM (active).

Consider `C[C@@H](NC(=O)c1ncnc(N)c1Cl)c1ncc(C(=O)Nc2cc(C(F)(F)F)c(Cl)cn2)s1`, for which the Potency is 6290 nM (active).

For the compound `COc1cc2ncnc(-n3nc(-c4ccccn4)nc3N)c2cc1OC`, the Potency is 1060 nM [activator] (active).
